Test results as given in PubChem BioAssay AID1159580 (chemical genetic matrix, 2015).
The campaign covered roughly 5,500 compounds. About 2,000 (36%) were called active. Roughly 18% stayed inconclusive and do not appear here. No stated cut-off is given here; in the data, active means normalized growth mostly below about 0.91 (no sharp cut-off); inconclusive means no clear call, values can overlap the other calls; inactive means mostly above about 0.92. This is one part of the list.

Experiment: chemical genetic growth profiling, strain panel (AID 1159580);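 further: tested at 20 µM; growth read once vehicle control cultures reached saturation at 30 °C; 1 = growth at the plate median or of vehicle wells; lower values mean less growth of the strain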
Conditions: S. cerevisiae deletion strains, growth OD
[1] = locus YAL040C, strain CLN3, active compounds read low
[2] = locus YCL061C, strain MRC1 (second series), active compounds read low
[3] = locus YDR363W, strain ESC2, active compounds read low
[4] = locus YER002W, strain NOP16, active compounds read low
[5] = locus YMR307W, strain GAS1, active compounds read low
[6] = locus YNL175C, strain NOP13, active compounds read low
[7] = locus YNL197C, strain WHI3, active compounds read low
[8] = locus YNL224C, strain SQS1, active compounds read low
[9] = locus YOR083W, strain WHI5 (second series), active compounds read low
[10] = locus YPL055C, strain LGE1, active compounds read low
[11] = locus YPL241C, strain CIN2, active compounds read low

Measured: normalized growth

CC(C)[C@@]1(NC(=O)[C@@H]2C[C@@H]3c4cccc5[nH]cc(c45)C[C@H]3N(C)C2)O[C@@]2(O)[C@@H]3CCCN3C(=O)[C@H](Cc3ccccc3)N2C1=O
inactive: locus YAL013W, strain DEP1, active compounds read low 0.941 | [1] 0.972 | [2] 0.974 | [3] 0.945 | [4] 0.981 | locus YGR078C, strain PAC10, active compounds read low 0.996 | [5] 0.985 | [6] 0.987 | [7] 1.02 | [8] 1 | locus YNL322C, strain KRE1, active compounds read low 0.924 | [9] 1 | [10] 0.91 | [11] 0.985

CN1CC(C(=O)NC2(C)OC3(O)C4CCCN4C(=O)C(Cc4ccccc4)N3C2=O)CC2c3cccc4[nH]cc(c34)CC21 (stereo not drawn)
inactive: [1] 0.995 | [2] 0.992 | locus YDR150W, strain NUM1, active compounds read low 0.99 | [3] 0.974 | [4] 0.988 | locus YMR263W, strain SAP30, active compounds read low 0.987 | [5] 0.965 | locus YNL128W, strain TEP1, active compounds read low 0.994 | [6] 1.01 | [7] 0.985 | [8] 1 | [9] 0.98 | [10] 0.905 | [11] 0.995
